# Shiga inhibitor: inhibitors of Shiga toxin in Vero cells | Vero cells, Shiga toxin protein synthesis inhibition reporter | inhibition, % at 38.7 µM | 290,000 compounds, 9.2% hits; in the data active = inhibition mostly above about 28%, no sharp cut-off; inactive = mostly below about 43%
# Pf growth 96h: P. falciparum growth inhibition at 96 hour, primary screen for plastid delayed-death inhibitors; P. falciparum luciferase reporter growth, 96 h; AID 504834; 320,000 compounds, 6.9% hits; Potency, µM (series often up to 28.7 µM), actives largely listed as inhibitors
#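 Plates of compound plus infected erythrocytes (2% hematocrit, 0.05% parasitemia final) incubate 96 hours, 37 C, 5% CO2. Detection reagent added; reduced luminescence from the parasites' luciferase reporter flags inhibition.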
# Pf growth 48h: P. falciparum growth inhibition at 48 hours (one generation); P. falciparum luciferase growth in erythrocytes, 48 h; Potency, µM (titrated, usually from 28.7 µM), actives largely listed as inhibitors; 310,000 compounds, 5.9% hits; AID 504832
#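 Here the parasites carry a stable luciferase gene and grow inside erythrocytes in Albumax-based RPMI medium with compound for one erythrocytic cycle. Activity is scored as loss of luminescent signal.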
# Cycloheximide cs: affects cycloheximide protein synthesis inhibition readout, counter-screen. max response, %. 300,000 compounds, 12% hits. cell reporter, cycloheximide protein synthesis inhibition counterscreen. AID 2314; in the data active = max response mostly above about 13%, no sharp cut-off; inactive = mostly below about 14%; also: read at 38.3 µM for the half of the compounds with a filed dose
# A number is an active result; i = inactive; ? = inconclusive; nt = no result given. In the library only some 21% were active in any assay of this set; here they are far more common. Unless noted, calls follow the shape of the dose curve; as a rule, active = well fitted inhibition curve with a large enough effect; inconclusive = small, poorly fitted or top-dose-only effect, or another doubt; inactive = no such curve, though single readings can be large or run the other way.
SMILES,Shiga inhibitor,Pf growth 96h,Pf growth 48h,Cycloheximide cs
O=C(Cc1ccccc1)N/N=C/c1ccc(S(=O)(=O)O)o1,i,i,i,i
COc1ccccc1CNC(=O)C1CC(c2ccccc2C(F)(F)F)=NO1 (stereo not drawn),i,i,i,i
O=C(NCCn1ccc2ccccc21)c1cccc([N+](=O)[O-])c1,i,i,i,i
O=C(O)c1cccnc1SCC(=O)N1CCCc2ccccc21,99,i,i,47
COc1ccc(C(C(=O)NC2CCCCC2)N(C(=O)c2sc(C)nc2C)c2ccc(OC)cc2)cc1 (stereo not drawn),i,i,i,i
COc1ccc(CNC(=O)CN(c2ccc(C(C)C)cc2)S(=O)(=O)c2c(C)noc2C)cc1,i,?,i,i
C/C(N)=C(/C#N)C(=O)CSc1nnc(-c2ccc3c(c2)OCO3)o1,99.3,nt,i,43.6
CCCOc1ccc(-c2nnc(-c3ccco3)o2)cc1,i,12µM,i,51
Cc1ccccc1NC(=S)NC(=O)COc1ccccc1C,i,i,i,27
CC(=Nc1ccccc1N)c1c(O)n(C)c(=O)[nH]c1=O,76,?,i,50
COc1ccc(/C=C(/C#N)C(=O)NC2CCCCC2)cc1Br,i,?,?,i
CCN(CC)CCOc1ccccc1C(C)=O,i,i,i,i
O=C(Nc1nc(-c2cccs2)cs1)c1ccc(Cl)cc1,i,nt,i,i
COc1ccc(C2=Nn3c(nnc3-c3ccccc3OC)SC2)cc1,i,nt,nt,i
COc1ccccc1C1(O)CCN(CCCn2c3ccccc3c3ccccc32)CC1,i,nt,nt,i
COc1ccc(OC)c(NC(=O)c2cc(-c3cc(Cl)ccc3O)n[nH]2)c1,i,8.3µM,1.7µM,i
CCOC(=O)N1CCN(C(=O)c2cc3cc(Cl)ccc3[nH]2)CC1,i,i,i,i
Nc1nc(N)nc(-c2cccc(Cl)c2)n1,nt,?,i,nt
O=C(CCCCl)Oc1ccc2cc(-c3ccc4ccccc4n3)c(=O)oc2c1,i,i,i,20
Cn1nc(-c2ccccc2)cc1NC(=O)C1CCCCC1,i,i,i,41
COc1ccc(C(=O)NCC(=O)N2CCCC(C(F)(F)F)C2)cc1OC (stereo not drawn),nt,?,i,nt
Cc1ccc(S(=O)(=O)CC(=O)c2ccc(C(C)(C)C)cc2)cc1,i,2.62µM,2.33µM,i
COc1cccc(-c2nc(-c3ccc4c(c3)NC(=O)CO4)cs2)c1,105,i,i,50
CCOC(=O)/C(=N/Nc1ccc(OC)cc1)Sc1nnc(CCc2ccccc2)n1-c1ccccc1,i,i,i,31
CCSc1nnc(NC(=O)c2nc(S(=O)(=O)Cc3ccc(F)cc3)ncc2Cl)s1,75,i,i,50
SMILES,Shiga inhibitor,Pf growth 96h,Pf growth 48h,Cycloheximide cs
Cc1c(CN2CCc3c([nH]c4ccccc34)C2CC(C)C)cnn1C (stereo not drawn),i,i,i,i
CC(C(=O)Nc1cccc([N+](=O)[O-])c1)N1C(=O)NC2(CCCC2)C1=O (stereo not drawn),i,i,i,i
CC(=O)Nc1cccc(C(=O)OC(C)C(=O)NC(=O)NC2CCCCC2)c1 (stereo not drawn),nt,i,i,nt
Cc1cccc2cc(-c3ccccc3)c(-c3ccccc3)c[n+]12,i,1.31µM,1.85µM,i
CCc1ccc(OCc2ccc(C(=O)NCc3ccccn3)o2)cc1,i,10µM,?,32
CC(CCc1ccccc1)NC(=O)N1CCOCC1 (stereo not drawn),i,10µM,i,i
O=C1NC(=NCc2ccccc2)S/C1=C/c1ccc(O)cc1,i,?,?,13
O=C(C[n+]1ccc(Cc2ccccc2)cc1)Nc1ccc([N+](=O)[O-])cc1Cl,i,i,i,i
O=C(CC1(CC(=O)N2CCOCC2)CCCC1)Nc1ccccc1,nt,i,i,nt
COc1ccccc1OCc1ccc(C(=O)OCC2CCCO2)o1 (stereo not drawn),i,i,i,41
Cc1cc(C)nc(SCC(=O)Nc2nc(-c3ccccc3)c(-c3ccccc3)o2)n1,i,?,i,i
COc1ccc2nc(NC(=O)c3sc4nc(C)cc(C)c4c3N)sc2c1,76,i,i,36

# From PubChem BioAssay
